Experiment [1] is described as follows: NCI Yeast Anticancer Drug Screen. Data for the rad50 strain (AID 155).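 Also: 0% = growth of vehicle-only cultures of the same strain.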 The settings on record: S. cerevisiae rad50 strain growth inhibition; at 50.0 µM; stronger effect = higher value. The gist of the method: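 DNA repair mutant yeast, compound exposure, growth read-out; inhibition is taken relative to vehicle.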
A short description of experiment [2]: NCI Yeast Anticancer Drug Screen. Data for the mec2-1 strain (AID 157). Conditions: S. cerevisiae mec2-1 strain, at 50.0 µM, stronger effect = higher value. The gist of the method:
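Using mec2-1 yeast: add compound, measure growth, express inhibition versus vehicle-treated cultures.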

The nature of experiment [3]: NCI Yeast Anticancer Drug Screen. Data for the sgs1 mgt1 strain (AID 161).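 Also: 0% = growth of cultures given vehicle only.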 Conditions: S. cerevisiae sgs1 mgt1 strain, at 50.0 µM, stronger effect = higher value. The gist of the method: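 Growth of a repair-deficient yeast mutant was monitored after compound treatment and expressed as inhibition relative to vehicle-treated cultures.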
A short description of experiment [4]: NCI Yeast Anticancer Drug Screen. Data for the cln2 rad14 strain (AID 165).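 Also: 0% = growth equal to vehicle treated cultures.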 Conditions: S. cerevisiae cln2 rad14 strain, at 50.0 µM, stronger effect = higher value. The gist of the method:
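Yeast strain cln2 rad14, bearing defects in cell cycle control and DNA repair, serves as the test system; values reflect growth inhibition compared with vehicle.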

Experiment [5] in a line: NCI Yeast Anticancer Drug Screen. Data for the bub3 strain (AID 167). The settings on record: S. cerevisiae bub3 mutant strain, at 50.0 µM, stronger effect = higher value. The gist of the method:
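In this screen, a yeast mutant lacking normal mitotic checkpoint function is challenged with compound. Relative growth versus vehicle gives the inhibition value.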

Experiment [6] can be described thus: NCI Yeast Anticancer Drug Screen. Data for the mlh1 rad18 strain (AID 175). The settings on record: S. cerevisiae mlh1 rad18 strain growth inhibition; at 50.0 µM; stronger effect = higher value. The gist of the method: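 Steps: expose repair-defective yeast to compound; measure growth; express inhibition against vehicle-treated controls.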

Several values for one entry are separate records, joined by “and”; a condition that tells them apart may be missing. Equal values may be shown once. About 79,000 compounds went through this panel and 15% of them were active in at least one assay; those are over-represented in the sample as a whole. Some structures have more than one record in an assay (separate samples or runs), and their calls can disagree. Activity calls are given as the source filed them. Rule as the data show it: active = growth inhibition above about 70%; inactive = the rest.

Growth inhibition data for 23 molecules are collected here from PubChem BioAssay (NCI).

Take `CC(N)Cc1ccc(Cl)cc1` (stereo not drawn): the growth inhibition in experiment [1] was 14.5% (inactive); in experiment [2], -0.3% (inactive); in experiment [3], 1.9% (inactive); in experiment [4], -15.6% (inactive); in experiment [5], -14.9% (inactive); in experiment [6], 3.6% (inactive).

As to `O=[N+]([O-])c1ccc(CCBr)cc1`, the growth inhibition in experiment [1] was 28.8% (inactive) and 30.2% (inactive); in experiment [2], 1.25% (inactive) and 37.6% (inactive); in experiment [3] it was 13.4% (inactive) and 34% (inactive); in experiment [4], 17.1% (inactive) and 11.8% (inactive); in experiment [5], 36.3% (inactive) and 3.2% (inactive); in experiment [6] it was 17.6% (inactive) and -2.15% (inactive).

In the case of `CC(C)OC(=S)S.[Cu+2]`, the growth inhibition is -7% (inactive) in experiment [1]; -6.7% (inactive) in experiment [2]; -2.4% (inactive) in experiment [3]; -31.6% (inactive) in experiment [4]; -15.2% (inactive) in experiment [5]; 2.4% (inactive) in experiment [6].

With `N#CCCCBr`, the growth inhibition in experiment [1] was -2.7% (inactive); in experiment [2], -15.8% (inactive); in experiment [3], 7.2% (inactive); in experiment [4], -13.8% (inactive); in experiment [5], -2% (inactive); in experiment [6], 11.8% (inactive).

With `CC[n+]1cccc2ccccc21`, the growth inhibition in experiment [1] is -0.45% (inactive) and 56.5% (inactive); in experiment [2], -6.7% (inactive) and 60.2% (inactive); in experiment [3] it was -6.7% (inactive) and 73.5% (active); in experiment [4] it was -11.2% (inactive) and 5.65% (inactive); in experiment [5], -4.9% (inactive) and 20.5% (inactive); in experiment [6], -25.2% (inactive) and 66.7% (inactive).

As to `COc1ccc(P2(=S)OC(C)(C)C(C)(C)O2)cc1`, the growth inhibition in experiment [1] is -24.7% (inactive); in experiment [2], -16.2% (inactive); in experiment [3], -23.7% (inactive); in experiment [4], -51.6% (inactive); in experiment [5], -11.4% (inactive); in experiment [6] it was -43% (inactive).

Turning to `CCCCN(CCCC)CC(O)c1ccc(Cl)c(Cl)c1` (stereo not drawn), the growth inhibition in experiment [1] is -1.5% (inactive); in experiment [2] it was -21.3% (inactive); in experiment [3], 28.9% (inactive); in experiment [4], 41.3% (inactive); in experiment [5], 18% (inactive); in experiment [6], 7.75% (inactive).

As for `[C-]#[O+].[C-]#[O+].[C-]#[O+].[Mo].c1ccc([PH+](CC[As](c2ccccc2)c2ccccc2)CC[As](c2ccccc2)c2ccccc2)cc1`, the growth inhibition is 11.4% (inactive) in experiment [1]; 9.45% (inactive) in experiment [2]; 21.1% (inactive) in experiment [3]; 19.2% (inactive) in experiment [4]; 6.7% (inactive) in experiment [5]; 28.9% (inactive) in experiment [6].

For the molecule `Cn1nc(-c2ccc(S(=O)(=O)F)cc2)s/c1=N/NC(=O)c1ccccc1`, the growth inhibition was 4% (inactive) in experiment [1]; 2% (inactive) in experiment [2]; 19.8% (inactive) in experiment [3]; 23.4% (inactive) in experiment [4]; 18.6% (inactive) in experiment [5]; 3.65% (inactive) in experiment [6].

As to `NC(=S)c1cc(N(CCCl)CCCl)c([N+](=O)[O-])cc1[N+](=O)[O-]`, the growth inhibition in experiment [1] was 22.4% (inactive); in experiment [2], -0.25% (inactive); in experiment [3] it was 8.85% (inactive); in experiment [4], 8.85% (inactive); in experiment [5], -11.6% (inactive); in experiment [6], -22.5% (inactive).

Turning to `CC(C)CCC(=O)O[C@H]1CC[C@@]2(C)C(=CC[C@@H]3[C@@H]2CC[C@]2(C)C(=O)CC[C@@H]32)C1`, the growth inhibition was 26.2% (inactive) in experiment [1]; 8.4% (inactive) in experiment [2]; 11.4% (inactive) in experiment [3]; 17.1% (inactive) in experiment [4]; 1.95% (inactive) in experiment [5]; 23.3% (inactive) in experiment [6].

As for `CCOP(=O)(Oc1ccc([N+](=O)[O-])cc1)c1cccc(Br)c1` (stereo not drawn), the growth inhibition in experiment [1] is 41.5% (inactive); in experiment [2], 19.5% (inactive); in experiment [3], 54% (inactive); in experiment [4], 41.3% (inactive); in experiment [5], 38.5% (inactive); in experiment [6] it was 25% (inactive).

As for `COC(=O)C1=NNC2(c3ccccc3Sc3ccccc32)C1C(=O)OC` (stereo not drawn), the growth inhibition in experiment [1] is -8.95% (inactive); in experiment [2], -8.25% (inactive); in experiment [3], -12.5% (inactive); in experiment [4] it was 25.5% (inactive); in experiment [5] it was -18.9% (inactive); in experiment [6] it was -11.8% (inactive).

As for `[Br][Co][Br].[NH-]CC[NH-].[NH-]CC[NH-]`, the growth inhibition was 28.4% (inactive) in experiment [1]; 15.6% (inactive) in experiment [2]; 18.4% (inactive) in experiment [3]; -6.95% (inactive) in experiment [4]; 22.9% (inactive) in experiment [5]; 17.8% (inactive) in experiment [6].

Turning to `c1cc2c3c(cccc3c1)CC2`, the growth inhibition in experiment [1] is -22.4% (inactive); in experiment [2], 35.4% (inactive); in experiment [3], -0.65% (inactive); in experiment [4], -16.3% (inactive); in experiment [5] it was 44.4% (inactive); in experiment [6], -14.6% (inactive).

With `CC1CN=C(Nc2ccc(F)c(Cl)c2)S1` (stereo not drawn), the growth inhibition in experiment [1] is -14.4% (inactive); in experiment [2], -16.1% (inactive); in experiment [3], -44.9% (inactive); in experiment [4], 8.65% (inactive); in experiment [5], -0.25% (inactive); in experiment [6], -22.9% (inactive).

As to `COc1ccc2c(c1O)C1=CC(=O)CCC13CCN(C)C3C2` (stereo not drawn), the growth inhibition in experiment [1] is -5.6% (inactive) and 4.1% (inactive); in experiment [2] it was -6.65% (inactive) and -22.6% (inactive); in experiment [3] it was 8.05% (inactive) and 18.8% (inactive); in experiment [4], 3% (inactive) and 8.05% (inactive); in experiment [5], 8.1% (inactive) and 2.4% (inactive); in experiment [6], 1.4% (inactive) and 0.55% (inactive).

In the case of `COc1cc([C@@H]2c3cc4c(c(O)c3C[C@H]3COC(=O)[C@@H]32)OCO4)cc(OC)c1O`, the growth inhibition in experiment [1] is 17.8% (inactive); in experiment [2], -13.9% (inactive); in experiment [3], 14.2% (inactive); in experiment [4], 9.4% (inactive); in experiment [5] it was 7.2% (inactive); in experiment [6], -14.7% (inactive).

Regarding `CN1CNC2C(=O)CCC2c2ccccc21` (stereo not drawn), the growth inhibition in experiment [1] is -12.2% (inactive); in experiment [2] it was -39.8% (inactive); in experiment [3] it was -21.3% (inactive); in experiment [4], -7.4% (inactive); in experiment [5] it was -28.9% (inactive); in experiment [6] it was -9.1% (inactive).

For the molecule `C=CCc1cc(C=C(C#N)C#N)cc(OC)c1O`, the growth inhibition is -0.15% (inactive) in experiment [1]; -2.85% (inactive) in experiment [2]; 10.7% (inactive) in experiment [3]; 23.1% (inactive) in experiment [4]; 9.05% (inactive) in experiment [5]; 11.7% (inactive) in experiment [6].

Consider `[Mg]=[Se]`, for which the growth inhibition in experiment [1] is 16.6% (inactive); in experiment [2] it was 3.15% (inactive); in experiment [3] it was 14.4% (inactive); in experiment [4] it was -6.5% (inactive); in experiment [5], 6% (inactive); in experiment [6] it was 38.8% (inactive).

On to `C[CH2][Sn]1([CH2]C)[O]C(=O)[O][Sn]([CH2]C)([CH2]C)[O]1`, for which the growth inhibition was -30.1% (inactive) in experiment [1]; 0.95% (inactive) in experiment [2]; -30.2% (inactive) in experiment [3]; -5.05% (inactive) in experiment [4]; -6.05% (inactive) in experiment [5]; -53.3% (inactive) in experiment [6].

For `CCC(C)(C)OC(=O)CCl`, the growth inhibition in experiment [1] is -0.25% (inactive); in experiment [2], 1.25% (inactive); in experiment [3], 7.8% (inactive); in experiment [4], 5.2% (inactive); in experiment [5], 36.7% (inactive); in experiment [6], -5.15% (inactive).
